The whole screen tested about 5,500 compounds, of which about 2,000 (36%) were called active. Another 18% or so got no clear call; they are omitted. Cut-off read from the data, not from the text of the source: active = normalized growth mostly below about 0.91 (no sharp cut-off); inconclusive = no clear call, values can overlap the other calls; inactive = mostly above about 0.92. This is one part of the list.
Test: chemical genetic growth profiling, strain panel (AID 1159580);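 note: tested at 20 µM; growth read once vehicle control cultures reached saturation at 30 °C; 1 = growth at the plate median or of vehicle wells; lower values mean less growth of the strain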
Conditions: S. cerevisiae deletion strains, growth OD

Measured: normalized growth

CCOC(=O)C1=CC2(CC)CCCN3CCc4c(n1c1ccccc41)C32 (configuration not stated)
inactive: locus YAL040C, strain CLN3, active compounds read low 1 | locus YCL061C, strain MRC1 (second series), active compounds read low 1 | locus YDR150W, strain NUM1, active compounds read low 1 | locus YDR363W, strain ESC2, active compounds read low 1 | locus YER002W, strain NOP16, active compounds read low 1.02 | locus YGR078C, strain PAC10, active compounds read low 0.999 | locus YGR229C, strain SMI1, active compounds read low 1.01 | locus YJR075W, strain HOC1, active compounds read low 0.984 | locus YMR307W, strain GAS1, active compounds read low 1.01 | locus YNL153C, strain GIM3, active compounds read low 0.989 | locus YNL175C, strain NOP13, active compounds read low 1.03 | locus YNL197C, strain WHI3, active compounds read low 1.03 | locus YNL224C, strain SQS1, active compounds read low 1.01 | locus YNL322C, strain KRE1, active compounds read low 0.983 | locus YOR083W, strain WHI5 (second series), active compounds read low 1.01 | locus YPL055C, strain LGE1, active compounds read low 1.02 | locus YPL241C, strain CIN2, active compounds read low 0.997
